From PubChem BioAssay AID1159580 (chemical genetic matrix, 2015)
“And” between values parts separate entries of the source, which are not always exact repeats. Equal entries are not always repeated. Hit rate of the full screen: of about 5,500 compounds, about 2,000 (36%) were called active. Inconclusive results (about 18%) are left out. No stated cut-off is given here; in the data, active means normalized growth mostly below about 0.91 (no sharp cut-off); inconclusive means no clear call, values can overlap the other calls; inactive means mostly above about 0.92. This is one part of the list.

Assay: chemical genetic growth profiling, strain panel (AID 1159580);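 further: tested at 20 µM; growth read once vehicle control cultures reached saturation at 30 °C; 1 = growth at the plate median or of vehicle wells; lower values mean less growth of the strain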
Details: S. cerevisiae deletion strains, growth OD

Measured: normalized growth

CC1CCc2cc(F)cc3c(=O)c(C(=O)O)cn1c23 (configuration not stated)
inactive: locus YAL013W, strain DEP1, hits give low values 0.985 | locus YAL021C, strain ccr4, hits give low values 0.967 | locus YAL026C, strain drs2, hits give low values 0.981 | locus YAL030W, strain snc1, hits give low values 0.989 | locus YBL061C, strain skt5, hits give low values 0.985 | locus YBR009C, strain hhf1, hits give low values 0.987 | locus YBR021W, strain FUR4, hits give low values 0.943 | locus YBR023C, strain chs3, hits give low values 0.975 | locus YBR171W, strain sec66, hits give low values 0.979 | locus YBR229C, strain ROT2, hits give low values 0.98 | locus YBR231C, strain swc5, hits give low values 0.997 | locus YBR279W, strain paf1, hits give low values 0.985 | locus YCL011C, strain gbp2, hits give low values 0.988 | locus YCL016C, strain dcc1, hits give low values 0.977 | locus YCL029C, strain bik1, hits give low values 0.925 | locus YCL061C, strain MRC1, hits give low values 0.989 | locus YCL069W, strain vba3, hits give low values 0.992 | locus YCR088W, strain abp1, hits give low values 0.999 | locus YDL005C, strain med2, hits give low values 0.995 | locus YDL035C, strain GPR1, hits give low values 1 | locus YDL040C, strain nat1, hits give low values 0.999 | locus YDL074C, strain BRE1, hits give low values 0.972 | locus YDL101C, strain DUN1, hits give low values 0.974 | locus YDL134C, strain PPH21, hits give low values 0.975 | locus YDL185W, strain tfp1, hits give low values 0.981 | locus YDL192W, strain arf1, hits give low values 0.967 | locus YDR001C, strain nth1, hits give low values 0.992 | locus YDR069C, strain doa4, hits give low values 1 | locus YDR101C, strain arx1, hits give low values 0.962 | locus YDR137W, strain rgp1, hits give low values 0.942 | locus YDR150W, strain NUM1, hits give low values 0.981 | locus YDR159W, strain sac3, hits give low values 1.01 | locus YDR162C, strain NBP2, hits give low values 0.991 | locus YDR195W, strain ref2 0.99 | locus YDR297W, strain sur2, hits give low values 0.997 | locus YDR318W, strain mcm21, hits give low values 0.97 | locus YDR334W, strain swr1, hits give low values 0.986 | locus YDR335W, strain msn5, hits give low values 0.991 | locus YDR388W, hits give low values 0.952 | locus YDR392W, strain spt3, hits give low values 0.941 | locus YDR502C, strain sam2, hits give low values 0.984 | locus YEL003W, strain gim4, hits give low values 1 | locus YEL037C, strain rad23, hits give low values 0.993 | locus YEL061C, strain CIN8 (second series), hits give low values 0.993 | locus YEL061C, strain CIN8, hits give low values 0.985 | locus YER015W, strain faa2, hits give low values 0.982 | locus YER016W, strain bim1, hits give low values 1 | locus YER110C, hits give low values 0.976 | locus YER111C, strain swi4, hits give low values 0.984 | locus YER155C, strain BEM2 (second series), hits give low values 0.994 | locus YER155C, strain BEM2, hits give low values 0.975 | locus YER167W, strain BCK2, hits give low values 0.988 | locus YFR010W, strain ubp6, hits give low values 0.984 | locus YGL078C, strain dbp3, hits give low values 0.969 | locus YGL086W, strain mad1, hits give low values 0.987 | locus YGL167C, strain pmr1, hits give low values 0.993 | locus YGL173C, strain kem1, hits give low values 0.991 | locus YGL227W, strain vid30, hits give low values 0.985 | locus YGL240W, strain doc1, hits give low values 0.991 | locus YGL248W, strain PDE1, hits give low values 0.984 | locus YGL253W, strain hxk2, hits give low values 0.995 | locus YGR078C, strain PAC10, hits give low values 0.974 | locus YGR135W, strain pre9, hits give low values 0.974 | locus YGR229C, strain SMI1, hits give low values 1.01 | locus YGR252W, strain gcn5, hits give low values 1.04 | locus YHR013C, strain ard1, hits give low values 0.965 | locus YHR027C, strain rpn1, hits give low values 0.985 | locus YHR030C, strain SLT2, hits give low values 0.982 and 0.978 | locus YHR079C, strain IRE1 (second series), hits give low values 0.955 | locus YHR079C, strain IRE1, hits give low values 0.988 | locus YHR094C, strain hxt1, hits give low values 0.983 | locus YHR129C, strain ARP1, hits give low values 0.977 | locus YHR142W, strain chs7, hits give low values 0.981 | locus YHR200W, strain rpn10, hits give low values 0.969 | locus YIL066C, strain RNR3, hits give low values 0.974 | locus YIL073C, strain SPO22, hits give low values 0.991 | locus YIL125W, strain kgd1, hits give low values 0.985 | locus YIR030C, strain dcg1, hits give low values 0.972 | locus YJL092W, strain hpr5, hits give low values 0.988 | locus YJL095W, strain BCK1 (second series), hits give low values 0.989 | locus YJL095W, strain BCK1, hits give low values 0.948 and 0.982 | locus YJL115W, strain asf1, hits give low values 0.983 | locus YJL129C, strain trk1, hits give low values 1 | locus YJL134W, strain LCB3, hits give low values 0.984 | locus YJL154C, strain vps35, hits give low values 0.991 | locus YJL164C, strain tpk1, hits give low values 0.988 | locus YJL166W, strain qcr8, hits give low values 0.981 | locus YJL168C, strain set2, hits give low values 0.967 | locus YJL187C, strain SWE1 (second series), hits give low values 0.954 | locus YJL187C, strain SWE1, hits give low values 0.989 | locus YJR043C, strain POL32, hits give low values 0.979 | locus YJR066W, strain TOR1, hits give low values 0.897
